Assay [1] is described as follows: qHTS profiling of the MIPE4 collection as inhibitors of Plasmodium falciparum (3D7) proliferation (AID 743344).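 Also: scaled between DMSO vehicle wells and 0.29 µM artemisinin as full inhibition.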 The conditions noted are these: P. falciparum 3D7 in erythrocytes, SYBR Green DNA fluorescence, 72 h; at 28.5 µM unless noted. The gist of the method: (§1)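 Parasite DNA was quantified by SYBR Green I fluorescence (ex 485, em 535 nm) after overnight lysis in saponin/Triton buffer at room temperature. Cultures at 0.3% parasitemia and 2.5% hematocrit were first exposed to compound for 72 h at 37 C; signals were normalised to artemisinin (0.29 uM) and vehicle wells.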

Assay [2] is described as follows: qHTS profiling of the MIPE4 collection as inhibitors of Plasmodium falciparum (DD2) proliferation (AID 743345). The conditions noted are these: P. falciparum Dd2 in erythrocytes, SYBR Green DNA, 72 h; at 28.5 µM unless noted. The gist of the method:
as §1

A short description of assay [3]: qHTS profiling of the MIPE4 collection as inhibitors of Plasmodium falciparum (DD2) proliferation (Rep 2) (AID 743346). The conditions noted are these: P. falciparum Dd2 in erythrocytes, SYBR Green DNA, 72 h; at 28.5 µM unless noted. The gist of the method:
as §1

The nature of assay [4]: qHTS profiling of the MIPE4 collection as inhibitors of Plasmodium falciparum (HB3) proliferation (AID 743347).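 Also: plate controls were DMSO vehicle wells for no effect and artemisinin wells for full effect.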 Conditions: P. falciparum HB3 in erythrocytes, SYBR Green DNA, 72 h; at 28.5 µM unless noted. The gist of the method:
as §1

The nature of assay [5]: High-throughput drug toxicity screening in the BPDCN cell line Gen2.2 (AID 1224824).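 Also: cells exposed to compounds for 48 h before reading.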 Conditions: Gen2.2 BPDCN cells; at 45.8 µM (top of the series) unless noted. The gist of the method: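 Seed 500 exponentially growing Gen2.2 cells/well; add compounds by pin tool; incubate 48 h, 37 °C, 5% CO2; add CellTiter-Glo, 15 min RT; read luminescence. % activity vs DMSO (100%) and bortezomib (0%).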

Assay [6] is described as follows: High-throughput drug toxicity screening in the BPDCN cell line Cal-1 (AID 1224825). Conditions: Cal-1 BPDCN cell viability, qHTS; at 45.8 µM (top of the series) unless noted. Summed up: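 CellTiter-Glo luminescence after 48 h compound exposure; percent activity scaled with DMSO as 100% and bortezomib (9.2 uM final) as 0%. Cal-1 cells seeded at 500/well in RPMI, 10% FBS, no phenol red.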

A short description of assay [7]: qHTS assay for measurement of the activity of small molecule inhibitors on Zika virus induced Caspase-3 activity in human iPSC derived neural progenitor cells (hNPCs) (AID 1224857; active = well fitted curve in the direction sought with a large enough effect; an effect the other way counts as inactive or inconclusive; also: % of control where 0% means no effect; nearly all actives have a fitted effect of over 65% in size). Summed up: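 Zika virus (2 FFU/cell) infection of human iPSC-derived NPCs, 6 h, following 1 h compound preincubation. Read-out: Caspase-Glo 3/7 luminescence.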
The nature of assay [8]: qHTS assay for measurement of the activity of small molecule inhibitors on Zika virus induced Caspase-3 activity in human astrocytoma cells (AID 1224859; active = well fitted curve in the direction sought with a large enough effect; an effect the other way counts as inactive or inconclusive;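 also: plate controls were ZIKV-infected untreated cells for no effect and uninfected cells for full effect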). The gist of the method:
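Caspase activation in ZIKV-infected SNB-19 cells (2 FFU/cell, 6 h) measured by Caspase-Glo 3/7 luminescence after 30 min RT; compound pre-incubated 1 h; normalised to uninfected and infected controls.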

Assay [9] in a line: qHTS Screen of the MIPE 4.0 Collection Against Ewings Sarcoma (RDES) (AID 1259252; active = well fitted curve in the direction sought with a large enough effect; an effect the other way counts as inactive or inconclusive; also: nearly all actives have a fitted effect of over 35% in size; also: potency is read from the fitted curve at half-maximal effect). Summed up:
(§2)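 Dose series incubated 48 h with cells in RPMI plus 5% FBS, glutamine and penicillin/streptomycin; cell viability then quantified via CellTiter-Glo.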

Assay [10] can be described thus: qHTS Screen of the MIPE 4.0 Collection Against Ewings Sarcoma (TC71) (AID 1259253; active = well fitted curve in the direction sought with a large enough effect; an effect the other way counts as inactive or inconclusive; also: nearly all actives have a fitted effect of over 40% in size; also: potency is read from the fitted curve at half-maximal effect). Summed up: as §2
Assay [11] in a line: qHTS Screen of the MIPE 4.0 Collection Against Ewings Sarcoma (TC32) (AID 1259256; active = well fitted curve in the direction sought with a large enough effect; an effect the other way counts as inactive or inconclusive; also: nearly all actives have a fitted effect of over 45% in size; also: potency is read from the fitted curve at half-maximal effect). Summed up:
as §2

A short description of assay [12]: qHTS assay to identify small molecule inhibitors of chordoma cells - UCH-1 (AID 1259355; active = well fitted curve in the direction sought with a large enough effect; an effect the other way counts as inactive or inconclusive; also: % is scaled to controls: 0 for no effect and ±100 for the full control effect; nearly all actives have a fitted effect of over 55% in size). Summed up:
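Screening used approved and investigational drugs in 15-point titration against 800 seeded cells per well. A fixed combination of auranofin with camptothecin, doxorubicin, rubitecan and topotecan followed compound addition, and growth was scored by CellTiter-Glo after 48hr.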

Assay [13] can be described thus: qHTS assay to identify small molecule inhibitors of chordoma cells - UCH-2 (AID 1259356; active = well fitted curve in the direction sought with a large enough effect; an effect the other way counts as inactive or inconclusive; also: % is scaled to controls: 0 for no effect and ±100 for the full control effect).
Assay [14] in a line: qHTS profiling for inhibitors of Plasmodium falciparum (DD2) proliferation (AID 743323). The conditions noted are these: lower = more inhibition; at 28.7 µM (top of the series) unless noted. The gist of the method:
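1536-well qHTS; infected RBCs 0.3% parasitemia/2.5% Hct final; cpd 72 h 37 C 5% CO2; lysis buffer + SYBR Green I, o/n RT dark; FI 485/535; norm. to 0.29 uM artemisinin and DMSO, plate-stack corrected.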

The nature of assay [15]: qHTS profiling for inhibitors of Plasmodium falciparum (HB3) proliferation (AID 743324; active = well fitted curve in the direction sought with a large enough effect; an effect the other way counts as inactive or inconclusive;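 also: 100% = DMSO vehicle wells and 0% = artemisinin-treated control wells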). The conditions noted are these: Plasmodium falciparum HB3 blood-stage proliferation; at 28.7 µM (top of the series) unless noted. Summed up: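 SYBR Green fluorescence (485 ex/535 em) of lysed cultures, incubated overnight at room temperature in the dark, quantifies parasite DNA. Infected erythrocytes at 0.3% parasitemia and 2.5% hematocrit were exposed 72 h; values normalized to DMSO and 0.29 uM artemisinin controls.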

Records with an inconclusive call do not appear. The source made the active and inactive calls. Unless noted, no rule for the calls is given here.

Turning to `COC1CCC(C(=O)c2ccc3nc4c(cc3c2)CCCO4)CC1` (centres undefined), the parasite growth, % of DMSO control in assay [1] was found to be 21.8%. This molecule also came in with a parasite growth remaining, % of DMSO control (lower = more inhibition) in [2] of 31.2%. Moreover, the parasite growth, % of control (lower = inhibition) in assay [3] was 15.9%. In assay [4], this molecule yielded a growth, % of control of 11.8%. For the same molecule, in [5], the cell viability, % of control (lower = more cytotoxic) stood at 98%. Also, in assay [6], the viability (% of control) amounted to 85.9%. Moreover, the Potency result in assay [7] and in [8] was “inactive” each time. For the same molecule, the Potency is 13.2 µM (active) in assay [9] and 16.6 µM (active) in assay [10].
`Cc1ccc(NC(=O)Nc2cc(C(F)(F)F)ccc2F)cc1Nc1ccc2c(c1)NC(=O)C2=Cc1ccc[nH]1`: the parasite growth, % of DMSO control in assay [1] was 8.05%. In assay [2], this molecule registered a parasite growth remaining, % of DMSO control (lower = more inhibition) of 14.1%. In assay [3], this molecule gave a parasite growth, % of control (lower = inhibition) of 21.7%. This molecule returned a growth, % of control in [4] of 10.9%. Moreover, the cell viability, % of control (lower = more cytotoxic) in assay [5] is 4.16%. In assay [6], the viability (% of control) is 2.92%. Also, the Potency result in [7] and in assay [8] was “inactive” each time. The Potency in assay [9] was 23.5 µM (active); in assay [10] it was 26.4 µM (active); in assay [11], 26.4 µM (active).
On to `Cc1c(-c2cccc3c(CCCOc4cccc5ccccc45)c(C(=O)O)n(Cc4cccnc4)c23)c(COc2ccc(N3CCN([S+](=O)([O-])N(C)C)CC3)cc2)nn1C`, for which the parasite growth, % of DMSO control in assay [1] was 5.78%. In addition, in assay [2], the parasite growth remaining, % of DMSO control (lower = more inhibition) is 7.43%. The parasite growth, % of control (lower = inhibition) in assay [3] stood at 15.4%. In assay [5], the cell viability, % of control (lower = more cytotoxic) amounted to 121%. Also, in assay [6], the viability (% of control) was determined as 86.1%. Moreover, the Potency entry in [7] and in assay [8] was “inactive” throughout. Also, the Potency was 16.6 µM (active) in [9], 20.9 µM (active) in [10] and 18.7 µM (active) in [11].
`CS(=O)(=O)c1ccc(C2=C(c3ccccc3)C(=O)OC2)cc1` had a parasite growth remaining, % of DMSO control (lower = more inhibition) in [2] of 83.1%. Besides, the parasite growth, % of control (lower = inhibition) in assay [3] came out at 70.8%. In addition, the growth, % of control in assay [4] was 58.5%. Also, the cell viability, % of control (lower = more cytotoxic) in assay [5] was found to be 123%. In addition, the viability (% of control) in [6] turned out to be 109%. Moreover, the Potency entry in assay [7], in assay [8] and in assay [9] was “inactive” each time. In assay [10], the Potency is 18.7 µM (active). In addition, the call in assay [12] and in assay [13] was inactive.
In [1], `Cc1cnc(CNC(=O)c2c(=O)c3ccc(N4CCCN(C)CC4)nc3n3c2sc2ccccc23)cn1` had a parasite growth, % of DMSO control of 6.1% [at 9.64 µM]. In [2], this molecule yielded a parasite growth remaining, % of DMSO control (lower = more inhibition) of 8.18% [at 9.64 µM]. The same molecule displayed a parasite growth, % of control (lower = inhibition) in [3] of 13.1% [at 9.64 µM]. Further, the growth, % of control in [4] is 3.84% [at 9.64 µM]. Further, in [5], the cell viability, % of control (lower = more cytotoxic) came to 230% [at 23.2 µM]. For the same molecule, in [6], the viability (% of control) was determined as 1.44% [at 23.2 µM]. Also, the Potency result in assay [7], in assay [8] and in assay [11] was “inactive” each time. The Potency in assay [9] and in assay [10] was 7.24 µM (active) throughout.
Take `COc1ccc(CCN(C)CCCOc2ccc(S(=O)(=O)c3[nH]c4ccccc4c3C(C)C)cc2)cc1OC`: in assay [14], the activity, percent of control was found to be 1.03%. Further, the remaining proliferation (% of control), lower = more inhibition in assay [15] was -1.05%. In addition, the parasite growth remaining, % of DMSO control (lower = more inhibition) in assay [2] came out at 26.3%. The parasite growth, % of control (lower = inhibition) in [3] was 16.3%. Also, in assay [4], the growth, % of control was 42.9%. Moreover, the cell viability, % of control (lower = more cytotoxic) in assay [5] was determined as 14.1%. Also, in [6], the viability (% of control) came out at 9.08%. For the same molecule, the Potency result in assay [7], in assay [8], in assay [9] and in assay [10] was “inactive” each time.
As for `CN(CC=CC#CC(C)(C)C)Cc1cccc2ccccc12`, the parasite growth, % of DMSO control in assay [1] was found to be 15%. In assay [2], this molecule gave a parasite growth remaining, % of DMSO control (lower = more inhibition) of 79.2%. For the same molecule, in assay [3], the parasite growth, % of control (lower = inhibition) was determined as 14.9%. In addition, in assay [4], the growth, % of control was 14.6%. In addition, the cell viability, % of control (lower = more cytotoxic) in assay [5] is 194%. Besides, in assay [6], the viability (% of control) was determined as 115%. For the same molecule, the Potency result in assay [7], in assay [8], in assay [9] and in assay [10] was “inactive” throughout.
For `O=C(Nc1cccc2c(=O)cc(-c3nn[nH]n3)oc12)c1ccc(OCCCCc2ccccc2)cc1`, the parasite growth, % of DMSO control in [1] turned out to be 8.12%. This molecule also gave a parasite growth, % of control (lower = inhibition) in [3] of 15.1%. The molecule also gave a growth, % of control in assay [4] of 7.59%. In addition, the cell viability, % of control (lower = more cytotoxic) in assay [5] amounted to 51.3%. Also, the viability (% of control) in assay [6] was determined as 26.2%. The Potency result in assay [7] and in assay [8] was “inactive” throughout. Besides, the Potency in assay [9] is 16.6 µM (active); in assay [10] it was 18.7 µM (active); in assay [11], 18.7 µM (active).
`CCOC(=O)[C@H](CCc1ccccc1)N[C@@H](C)C(=O)N1CCCC1C(=O)O` (some centres undefined) gave a parasite growth, % of DMSO control in assay [1] of 53.7%. Further, in assay [3], the parasite growth, % of control (lower = inhibition) is 75.7%. The same molecule came in with a growth, % of control in assay [4] of 95.2%. Moreover, the cell viability, % of control (lower = more cytotoxic) in [5] was found to be 190%. The viability (% of control) in [6] amounted to 76.8%. The Potency entry in assay [7] and in assay [8] was “inactive” each time. The results for the Potency in [9], in assay [10] and in [11] were 20.9 µM (active), 16.6 µM (active) and 16.6 µM (active), respectively.

For the origin of these results see PubChem BioAssay (NCATS).
